# Screening data as filed in PubChem BioAssay.
# Shown are actives, neighbours in structure and some others; about 19% of the full set was active somewhere.
# DT40 TDP1 CPT: DT40-hTDP1 cell growth loss with CPT; actives 12% (n = 420,000); AID 686979; Potency, µM (series often up to 46.2 µM), for inactives: at the highest dose activity change, negative = growth inhibition, usual class: inhibitors; chicken DT40 Tdp1-/-;hTDP1 cells + 20 nM CPT, ATP luminescence, 48 h; note: potency is the fitted concentration of half-maximal effect; nearly all actives have a fitted effect of over 55% in size
#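 Chicken DT40 Tdp1-/- cells complemented with human TDP1, 400 cells/well, exposed to compounds plus 20 nM camptothecin for at least 48 h at 37 C; viability read as ATP content by CellTiter-Glo luminescence.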
# HT1080-NT tox: kills 2HG-producing HT-1080-NT fibrosarcoma cells; actives 1.6% (n = 360,000); Potency, µM (series often up to 46.1 µM), for inactives: at the highest dose activity, negative = less viability, usual class: cytotoxic; HT-1080-NT fibrosarcoma viability, CellTiter-Glo ATP luminescence, 48 h;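 note: NT is the 2HG producing partner of a matched IDH1 knockdown line; potency is the fitted concentration of half-maximal effect; 0% = DMSO-treated cells and -100% = media-only wells without cells; nearly all actives have a fitted effect of over 55% in size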
#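 Read-out is CellTiter-Glo luminescence after 10 minutes at room temperature, following 48 hours' compound treatment of HT-1080-NT cells (750 cells/well, RPMI, 5% FBS, 37 degrees C).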
# DT40 TDP1 no CPT: qHTS for Inhibitors of human tyrosyl-DNA phosphodiesterase 1 (TDP1): qHTS in cells in absence of CPT; Potency, µM (titrated, usually from 46.2 µM), inactives show at the highest dose activity change, negative = growth inhibition, most hits filed as inhibitors; actives 15% (n = 420,000); DT40 Tdp1-/- hTDP1 cells, no CPT, ATP luminescence, 48 h; note: potency is the fitted concentration of half-maximal effect; nearly all actives have a fitted effect of over 55% in size
#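 DT40 Tdp1-/-;hTDP1 cells, no CPT (DMSO vehicle only), 400 cells/well; compounds pin-transferred; ≥48 hr, 37 °C; CellTiter-Glo 30 min RT dark, luminescence read.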
# IL1B secr inh: blocks inflammasome-driven IL-1 beta release; THP-1 LPS/ATP IL-1B secretion, AlphaLISA, 16 h; hits give low values; activity change, % at 57.5 µM; actives 4.7% (n = 360,000); in the data active = activity change below about -50%; inconclusive = mostly about -30% to -49%
#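 THP-1 cells pretreated 1 hr with compounds (up to 57.5 uM final), then stimulated with LPS (250 ng/mL final) plus ATP (1.25 mM final); secreted IL-1B measured by AlphaLISA after 16 hr, decreased signal indicating inhibition.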
# uPA generation: blocks generation of uPA at the cell surface. cell surface uPA generation assay, qHTS. Potency, µM (highest dose often 38.3 µM), for the others: at the top dose activity change, negative = inhibition, most hits filed as inhibitors. actives 0.31% (n = 330,000). AID 540303; active = well fitted inhibition curve with a large enough effect; inconclusive = small, poorly fitted or top-dose-only effect; inactive = no such curve, though single readings can be large or run the other way; tested in mouse RAW 264.7 cells; note: potency is the fitted concentration of half-maximal effect; nearly all actives have a fitted effect of over 55% in size
# HT1080 IDH1KD tx: toxicity to HT-1080 IDH1 knockdown cells (counter line); Potency, µM (titrated, usually from 46.1 µM), for inactives: top-dose activity, negative = toxicity, usual class: cytotoxic; actives 2% (n = 360,000); HT-1080 IDH1 knockdown viability, ATP luminescence, 48 h; AID 686971;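 note: potency is the fitted concentration of half-maximal effect; 0% = DMSO wells and -100% = cell-free medium wells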
#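 After a 2 h attachment period, IDH1KD HT-1080 cells took pin-transferred compound for 48 h at 37 °C; ATP-based luminescence after 10 min room-temperature reagent incubation reported viability.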
# Starred values were filed as active, the others as inactive; ? = inconclusive; / = not tested or not shown. Unless noted, calls come from the whole dose curve; as a rule, active = well fitted curve in the direction sought with a large enough effect; inconclusive = small, poorly fitted or top-dose-only effect, or another doubt; inactive = no such curve, though single readings can be large; an effect the other way counts as inactive or inconclusive. Unless noted, % is set by controls: 0 for no effect and ±100 for the full control effect.
SMILES,DT40 TDP1 CPT,HT1080-NT tox,DT40 TDP1 no CPT,IL1B secr inh,uPA generation,HT1080 IDH1KD tx
Cc1cc(C(=O)N2CCN(S(=O)(=O)c3ccc(F)c(Cl)c3)CC2)c(C)o1,?,-7%,?,0,?,-5%
CC(=O)Nc1cc(C(C)C)c(O)c(C(C)C)c1,-7%,0%,-27%,-2,3%,-3%
CCC(C)NCCOc1ccc(C(C)(C)c2ccccc2)cc1 (stereo not drawn),?,18µM*,16µM*,-66*,-5%,?
CCOc1ccc(C(=O)Nc2ccc(S(=O)(=O)N3C[C@@H]4C[C@@H](C3)c3cccc(=O)n3C4)cc2)cc1,21µM*,?,12µM*,29,-19%,23µM*
O=C(N/N=C/c1cc(Cl)ccc1O)C(=O)Nc1ccccc1OC(F)(F)C(F)F,2.1µM*,?,1.8µM*,39,-11%,?
COc1ccc(C)cc1NS(=O)(=O)c1ccc2c(c1)n(C)c(=O)n2C,-2%,-2%,?,24,0%,0%
COc1ccc(OCC(=O)N2CCN(S(=O)(=O)c3ccccc3[N+](=O)[O-])CC2)cc1,-5%,0%,-10%,7,0%,0%
OCC1(Cc2ccc(Cl)cc2)CCN(CC2CC=CCC2)CC1 (stereo not drawn),29µM*,-14%,?,-62*,-2%,?
COc1cccc(C(=O)Nc2sc3c(c2C(=O)O)CCCC3)c1,-24%,?,?,-13,-20%,-29%
Cc1ccc(N(CC(=O)N2CCN(Cc3ccccc3)CC2)S(C)(=O)=O)cc1C,-5%,-3%,4%,-2,1%,-2%
Cc1csc2nc(-c3cccc(NC(=O)c4cccc(F)c4)c3)cn12,18µM*,/,18µM*,/,/,/
CCn1c(SCC(=O)Nc2ccc(OC)c(OC)c2)nnc1-c1cccs1,-17%,0%,-16%,0,4%,4%
CC(=O)Nc1ccc(S(=O)(=O)NCC2CCC(C(=O)NCc3ccccc3Cl)CC2)cc1 (stereo not drawn),-13%,/,-11%,/,/,/
O=C(CSc1c2c(nc3cc(Cl)ccc13)CCCC2)N1CCN(c2ccccc2)CC1,7.3µM*,/,5.8µM*,/,/,/
COc1ccc(OC)c(-c2csc(-c3c(N)c(C(=O)c4ccc(Cl)cc4)n4ccccc34)n2)c1,7%,/,-13%,/,/,/
COc1ccccc1NC(=O)c1c(NCc2ccc(OC)c(OC)c2OC)sc2c1CCC2,?,/,23µM*,/,/,/
Cc1cccc(CC(=O)NCCc2csc(-c3ccc(C(F)(F)F)cc3)n2)c1,16µM*,/,15µM*,/,/,/
O=C(Nc1ccc2c(c1)Cc1cc([N+](=O)[O-])ccc1-2)C(F)(F)F,?,-1%,6.5µM*,-8,-1%,-7%
Nc1cc(=O)[nH]c(SCc2ccccc2Cl)n1,-25%,-4%,?,-9,5%,-1%
OCC#Cc1ncc(C(F)(F)F)cc1Cl,5.2µM*,21µM*,7.3µM*,5,-8%,?
CCn1cc(C(=O)O)c(=O)c2cc(F)c(N3CCN(C(=S)NC(=O)c4ccccc4Br)CC3)cc21,?,9%,21µM*,16,-11%,8%
CCc1nc2ccc(C(=O)NCCCn3ccnc3)cn2c1N(C)CCCc1ccccc1,18µM*,?,?,?,/,?
Cc1cc(C)c(C)c(S(=O)(=O)N2CCN(CC(=O)Nc3sccc3C#N)CC2)c1C,26µM*,-13%,?,17,2%,?
